Laboratory results: PubChem BioAssay AID1159580 (chemical genetic matrix, 2015)
“And” between values parts separate entries of the source, which are not always exact repeats. Equal values may be shown once. Among all 5,500 compounds or so, about 2,000 (36%) were called active. About 18% were inconclusive and are not listed. Cut-off read from the data, not from the text of the source: active = normalized growth mostly below about 0.91 (no sharp cut-off); inconclusive = no clear call, values can overlap the other calls; inactive = mostly above about 0.92. This is one part of the list.

Test: chemical genetic growth profiling, strain panel (AID 1159580);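 note: tested at 20 µM; growth read once vehicle control cultures reached saturation at 30 °C; 1 = growth at the plate median or of vehicle wells; lower values mean less growth of the strain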
Conditions: S. cerevisiae deletion strains, growth OD

Measured: normalized growth

CC(CCC(=O)O)[C@H]1CCC2C3C[C@H](O)[C@@H]4C[C@H](O)CC[C@]4(C)C3CC[C@@]21C (stereo partly specified)
inactive: locus YAL021C, strain ccr4, stronger effect = lower value 0.977 | locus YAL026C, strain drs2, stronger effect = lower value 1.01 | locus YAL030W, strain snc1, stronger effect = lower value 0.984 | locus YBL061C, strain skt5, stronger effect = lower value 0.989 | locus YBR009C, strain hhf1, stronger effect = lower value 0.97 | locus YBR021W, strain FUR4, stronger effect = lower value 1.01 | locus YBR023C, strain chs3, stronger effect = lower value 0.982 | locus YBR171W, strain sec66, stronger effect = lower value 0.996 | locus YBR229C, strain ROT2, stronger effect = lower value 1.02 | locus YBR231C, strain swc5, stronger effect = lower value 1.01 | locus YBR279W, strain paf1, stronger effect = lower value 1 | locus YCL011C, strain gbp2, stronger effect = lower value 0.97 | locus YCL016C, strain dcc1, stronger effect = lower value 0.96 | locus YCL029C, strain bik1, stronger effect = lower value 1.04 | locus YCL069W, strain vba3, stronger effect = lower value 0.985 | locus YCR088W, strain abp1, stronger effect = lower value 0.993 | locus YDL005C, strain med2, stronger effect = lower value 0.973 | locus YDL035C, strain GPR1, stronger effect = lower value 1.04 | locus YDL040C, strain nat1, stronger effect = lower value 0.986 | locus YDL074C, strain BRE1, stronger effect = lower value 1.04 | locus YDL101C, strain DUN1, stronger effect = lower value 1.02 | locus YDL185W, strain tfp1, stronger effect = lower value 1.03 | locus YDL192W, strain arf1, stronger effect = lower value 1.04 | locus YDR001C, strain nth1, stronger effect = lower value 0.976 | locus YDR069C, strain doa4, stronger effect = lower value 0.983 | locus YDR101C, strain arx1, stronger effect = lower value 1.04 | locus YDR137W, strain rgp1, stronger effect = lower value 0.957 | locus YDR159W, strain sac3, stronger effect = lower value 1.05 | locus YDR162C, strain NBP2, stronger effect = lower value 1.01 | locus YDR195W, strain ref2 0.957 | locus YDR297W, strain sur2, stronger effect = lower value 0.988 | locus YDR318W, strain mcm21, stronger effect = lower value 1.02 | locus YDR334W, strain swr1, stronger effect = lower value 0.99 | locus YDR335W, strain msn5, stronger effect = lower value 0.979 | locus YDR388W, stronger effect = lower value 1.02 | locus YDR392W, strain spt3, stronger effect = lower value 0.88 | locus YDR502C, strain sam2, stronger effect = lower value 1.04 | locus YEL003W, strain gim4, stronger effect = lower value 1.01 | locus YEL037C, strain rad23, stronger effect = lower value 0.985 | locus YEL061C, strain CIN8 (second series), stronger effect = lower value 0.987 | locus YEL061C, strain CIN8, stronger effect = lower value 1.02 | locus YER015W, strain faa2, stronger effect = lower value 0.987 | locus YER016W, strain bim1, stronger effect = lower value 0.981 | locus YER110C, stronger effect = lower value 1.03 | locus YER111C, strain swi4, stronger effect = lower value 0.974 | locus YER155C, strain BEM2 (second series), stronger effect = lower value 1 | locus YER155C, strain BEM2, stronger effect = lower value 1.02 | locus YER167W, strain BCK2, stronger effect = lower value 1.04 | locus YFR010W, strain ubp6, stronger effect = lower value 1.01 | locus YGL078C, strain dbp3, stronger effect = lower value 1.02 | locus YGL086W, strain mad1, stronger effect = lower value 1.04 | locus YGL167C, strain pmr1, stronger effect = lower value 0.957 | locus YGL173C, strain kem1, stronger effect = lower value 1 | locus YGL227W, strain vid30, stronger effect = lower value 0.994 | locus YGL240W, strain doc1, stronger effect = lower value 1.02 | locus YGL248W, strain PDE1, stronger effect = lower value 1.02 | locus YGL253W, strain hxk2, stronger effect = lower value 1.02 | locus YGR135W, strain pre9, stronger effect = lower value 1.05 | locus YGR252W, strain gcn5, stronger effect = lower value 1 | locus YHR013C, strain ard1, stronger effect = lower value 0.935 | locus YHR027C, strain rpn1, stronger effect = lower value 0.965 | locus YHR030C, strain SLT2, stronger effect = lower value 1.02 and 1.06 | locus YHR079C, strain IRE1 (second series), stronger effect = lower value 1.02 | locus YHR079C, strain IRE1, stronger effect = lower value 1.04 | locus YHR094C, strain hxt1, stronger effect = lower value 1.02 | locus YHR129C, strain ARP1, stronger effect = lower value 1.03 | locus YHR142W, strain chs7, stronger effect = lower value 0.958 | locus YHR200W, strain rpn10, stronger effect = lower value 1.03 | locus YIL066C, strain RNR3, stronger effect = lower value 1 | locus YIL073C, strain SPO22, stronger effect = lower value 1.1 | locus YIL125W, strain kgd1, stronger effect = lower value 1.03 | locus YIR030C, strain dcg1, stronger effect = lower value 1.02 | locus YJL092W, strain hpr5, stronger effect = lower value 0.99 | locus YJL095W, strain BCK1 (second series), stronger effect = lower value 0.99 | locus YJL095W, strain BCK1, stronger effect = lower value 1.08 and 1.04 | locus YJL115W, strain asf1, stronger effect = lower value 0.977 | locus YJL129C, strain trk1, stronger effect = lower value 0.979 | locus YJL134W, strain LCB3, stronger effect = lower value 1.03 | locus YJL154C, strain vps35, stronger effect = lower value 0.987 | locus YJL164C, strain tpk1, stronger effect = lower value 0.95 | locus YJL166W, strain qcr8, stronger effect = lower value 1 | locus YJL168C, strain set2, stronger effect = lower value 1.03 | locus YJL187C, strain SWE1 (second series), stronger effect = lower value 1.06 | locus YJL187C, strain SWE1, stronger effect = lower value 0.993 | locus YJR043C, strain POL32, stronger effect = lower value 1.04 | locus YJR066W, strain TOR1, stronger effect = lower value 1 | locus YKL009W, strain mrt4, stronger effect = lower value 0.994 | locus YKL068W, stronger effect = lower value 1.01 | locus YKL085W, strain MDH1 (second series), stronger effect = lower value 1.02 | locus YKL085W, strain MDH1, stronger effect = lower value 1.02 | locus YKL160W, strain elf1, stronger effect = lower value 0.948 | locus YKL190W, strain CNB1, stronger effect = lower value 1.07 | locus YKR001C, strain vps1, stronger effect = lower value 1.06 | locus YKR026C, strain gcn3, stronger effect = lower value 0.996 | locus YKR091W, strain srl3, stronger effect = lower value 0.973 | locus YLL001W, strain dnm1, stronger effect = lower value 0.932 | locus YLL026W, stronger effect = lower value 0.986 | locus YLL041C, strain sdh2, stronger effect = lower value 0.984 | locus YLR027C, strain aat2, stronger effect = lower value 1 | locus YLR039C, strain RIC1, stronger effect = lower value 1.08 | locus YLR058C, strain SHM2, stronger effect = lower value 1.02 | locus YLR102C, strain apc9, stronger effect = lower value 1.03 | locus YLR113W, strain HOG1, stronger effect = lower value 1.02 | locus YLR221C, strain rsa3, stronger effect = lower value 1.03 | locus YLR258W, strain gsy2, stronger effect = lower value 0.962 | locus YLR262C, strain YPT6 (second series), stronger effect = lower value 0.984 | locus YLR262C, strain YPT6, stronger effect = lower value 1.17 | locus YLR268W, strain sec22, stronger effect = lower value 1.06 | locus YLR320W, strain mms22, stronger effect = lower value 1.02 | locus YLR330W, strain CHS5, stronger effect = lower value 1.06 | locus YLR342W, strain FKS1 (second series), stronger effect = lower value 1.04 | locus YLR342W, strain FKS1, stronger effect = lower value 0.989 | locus YLR357W, strain rsc2, stronger effect = lower value 1 | locus YLR370C, strain arc18, stronger effect = lower value 0.981 | locus YLR371W, strain rom2, stronger effect = lower value 1.03 | locus YLR384C, strain iki3, stronger effect = lower value 0.964 | locus YLR418C, strain cdc73, stronger effect = lower value 1.05 | locus YML016C, strain PPZ1, stronger effect = lower value 1.02 | locus YML032C, strain rad52, stronger effect = lower value 1.01 | locus YML120C, strain ndi1, stronger effect = lower value 0.96 | locus YML124C, strain tub3, stronger effect = lower value 1.02 | locus YMR058W, strain fet3, stronger effect = lower value 0.997 | locus YMR078C, strain ctf18, stronger effect = lower value 1.03 | locus YMR125W, strain sto1, stronger effect = lower value 0.978 | locus YMR129W, stronger effect = lower value 1.02 | locus YMR205C, strain PFK2, stronger effect = lower value 0.993 | locus YMR223W, strain ubp8, stronger effect = lower value 1.03 | locus YMR231W, strain pep5, stronger effect = lower value 0.993 | locus YMR263W, strain SAP30, stronger effect = lower value 1.04 | locus YMR307W, strain GAS1, stronger effect = lower value 1.1 | locus YNL067W, strain RPL9B, stronger effect = lower value 1.09 | locus YNL071W, strain lat1, stronger effect = lower value 0.991 | locus YNL183C, strain NPR1, stronger effect = lower value 0.999 | locus YNL209W, strain ssb2, stronger effect = lower value 0.978 | locus YNL233W, strain BNI4, stronger effect = lower value 1.08 | locus YNL248C, strain rpa49, stronger effect = lower value 1.03 | locus YNL250W, strain rad50, stronger effect = lower value 1.03 | locus YNL271C, strain bni1, stronger effect = lower value 1.02 | locus YNL298W, strain CLA4, stronger effect = lower value 1 | locus YNL307C, strain MCK1, stronger effect = lower value 1.03 | locus YNL322C, strain KRE1 (second series), stronger effect = lower value 0.982 | locus YNR049C, strain mso1, stronger effect = lower value 0.989 | locus YNR052C, strain pop2, stronger effect = lower value 1.02 | locus YOL012C, strain htz1 0.914 | locus YOL147C, strain pex11, stronger effect = lower value 1.03 | locus YOR001W, strain rrp6, stronger effect = lower value 1.02 | locus YOR061W, strain CKA2, stronger effect = lower value 1.02 | locus YOR069W, strain VPS5, stronger effect = lower value 1.02 | locus YOR070C, strain gyp1, stronger effect = lower value 1.01 | locus YOR080W, strain dia2, stronger effect = lower value 0.995 | locus YOR083W, strain WHI5, stronger effect = lower value 0.948 | locus YOR106W, strain vam3, stronger effect = lower value 0.909 | locus YOR136W, strain idh2, stronger effect = lower value 1.04 | locus YOR144C, strain elg1, stronger effect = lower value 1.02 | locus YOR184W, strain ser1, stronger effect = lower value 1.04 | locus YOR231W, strain MKK1, stronger effect = lower value 1.07 | locus YOR265W, strain rbl2, stronger effect = lower value 0.983 | locus YOR270C, strain vph1, stronger effect = lower value 0.982 | locus YOR290C, strain snf2, stronger effect = lower value 0.927 | locus YOR316C, strain cot1, stronger effect = lower value 1.02 | locus YPL051W, strain arl3, stronger effect = lower value 0.954 | locus YPL055C, strain LGE1, stronger effect = lower value 1.06 | locus YPL078C, strain atp4, stronger effect = lower value 0.936 | locus YPL106C, strain sse1, stronger effect = lower value 0.978 | locus YPL240C, strain hsp82, stronger effect = lower value 0.991 | locus YPL256C, strain CLN2, stronger effect = lower value 1.04 | locus YPR119W, strain clb2, stronger effect = lower value 1.02 | locus YPR141C, strain kar3, stronger effect = lower value 1.03 | locus YPR163C, strain tif3, stronger effect = lower value 1.03 | locus YPR167C, strain met16, stronger effect = lower value 1.02 | strain wtn01, stronger effect = lower value 1.05
